Results: the supplement of paper PMC10127200

Tests used:
Assay in all cases: Euclidean distance of Cell Painting phenotypic profile (signed KS, 77 features) to DMSO centroid (dimensionless distance); 5 or 10 uM (library dependent); higher = stronger phenotypic change vs DMSO (phenoactivity)
Details in all cases: 48 h
786-O = test system: 786-O
Procedure, shortened: (§1)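 Phenoactivity is computed as Euclidean distance to the median vehicle profile. The profiles, drawn from 77 Harmony features scored as signed Kolmogorov-Smirnov statistics versus same-plate vehicle wells, were corrected for plate position, correlation-weighted and replicate-averaged at the top dose. Stained cells were imaged confocally at 20X (9 fields/well) after 48 h with library compounds at 10 or 5 uM, 0.1% DMSO final, in five cancer lines and a healthy fibroblast line.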

A549 = test system: A549
Procedure, shortened: as §1

DU145 = test system: DU145
Procedure, shortened: as §1

FB = test system: FB
Procedure, shortened: as §1

HEPG2 = test system: HEPG2
Procedure, shortened: as §1

OVCAR4 = test system: OVCAR4
Procedure, shortened: as §1

SMILES | Euclidean distance (786-O) | Euclidean distance (A549) | Euclidean distance (DU145) | Euclidean distance (FB) | Euclidean distance (HEPG2) | Euclidean distance (OVCAR4)
C[C@H]1O[C@H](O[C@H]2[C@H](O)[C@@H](O)[C@@H](O[C@H]3[C@H](O)[C@@H](O)C(O)O[C@@H]3CO)O[C@@H]2CO)[C@H](O)[C@@H](O)[C@@H]1N[C@H]1C=C(CO)[C@@H](O)[C@H](O)[C@H]1O (some centres undefined) [Acarbose] | 1.5 | 1.91 | 1.47 | 1.59 | 0.847 | 1.46
CC[C@H]1[C@@H](O)[C@@H]2[C@H](CC[C@]3(C)[C@@H]([C@H](C)CCC(=O)O)CC[C@@H]23)[C@@]2(C)CC[C@@H](O)C[C@@H]12 [Obeticholic Acid] | 0.797 | 0.614 | 0.878 | 0.944 | 0.851 | 0.844
O=C([O-])c1ccccc1O.[Na+] [Sodium salicylate] | 0.657 | 0.529 | 0.888 | 0.714 | 0.709 | 0.92
CC(C)C[C@H](NC(=O)[C@H](CCc1ccccc1)NC(=O)CN1CCOCC1)C(=O)N[C@@H](Cc1ccccc1)C(=O)N[C@@H](CC(C)C)C(=O)[C@@]1(C)CO1 [Carfilzomib (PR-171)] | 5.78 | 4.54 | 5.77 | 0.729 | 4.79 | 5.41
CC1(C)S[C@@H]2[C@H](NC(=O)[C@H](N)c3ccc(O)cc3)C(=O)N2[C@H]1C(=O)O [Amoxicillin Sodium] | 1.03 | 1.17 | 1.56 | 1.06 | 1.08 | 1.78
S=c1nc[nH]c2nc[nH]c12 [6-Mercaptopurine (6-MP) Monohydrate] | 1.29 | 0.49 | 0.673 | 0.989 | 1.81 | 0.591
CN1CCN(S(=O)(=O)c2ccc(-c3cnc(N)c(C(=O)Nc4cccnc4)n3)cc2)CC1 | 3.21 | 3.47 | 1.43 | 1.66 | 1.34 | 3.18
CC[C@H](c1ccc(O)cc1)[C@@H](CC)c1ccc(O)cc1 [Hexestrol] | 1.62 | 1.07 | 0.97 | 0.95 | 0.662 | 1.06
CNCC(=O)O [Sarcosine] | 1.77 | 0.92 | 1.05 | 1.13 | 0.831 | 1.75
COc1cc(Nc2ncc(F)c(Nc3ccc4c(n3)N(COP(=O)(O)O)C(=O)C(C)(C)O4)n2)cc(OC)c1OC [Fostamatinib (R788)] | 2.67 | 4.8 | 3.08 | 3.33 | 2.44 | 3.7
Cc1cc(F)c(Nc2ncnc3cc(OCc4ccccc4)ccc23)cc1O | 1.83 | 0.984 | 0.521 | 1.8 | 0.631 | 0.745
CN1CCN(C(=O)c2cc3cc(Cl)ccc3[nH]2)CC1 | 1.14 | 0.827 | 0.611 | 0.998 | 0.507 | 1.17
Cc1ccc(NC(=O)c2cccc(C(C)(C)C#N)c2)cc1Nc1ccc2ncn(C)c(=O)c2c1 | 1.3 | 2.03 | 1.98 | 3.42 | 1.53 | 0.804
Nc1nc(Nc2ccc(S(N)(=O)=O)cc2)nn1C(=O)c1c(F)cccc1F | 1.27 | 1.64 | 1.5 | 0.817 | 1.7 | 1.05
Cc1ccc(S(=O)(=O)n2c(N)nc3ccccc32)cc1 [ML130 (Nodinitib-1)] | 0.771 | 1.13 | 0.862 | 0.77 | 1.18 | 0.774
O=NN(CCCl)C(=O)NCCCl [Carmustine] | 1.97 | 0.741 | 1.29 | 0.896 | 0.515 | 0.875
OCCN(CCO)c1nc(N2CCCCC2)c2nc(N(CCO)CCO)nc(N3CCCCC3)c2n1 [Dipyridamole] | 1.24 | 0.954 | 1.33 | 0.963 | 0.833 | 0.968
CC1C(=O)OC2C(O)C34C5CC(C(C)(C)C)C36C(OC(=O)C6O)OC4(C(=O)O5)C12O (centres undefined) [Ginkgolide B] | 0.999 | 1.63 | 0.921 | 1.25 | 2.11 | 1.3
CCCc1cc(C)[nH]c(=O)c1CNC(=O)c1cc(-c2ccc(N3CCN(C(C)C)CC3)nc2)cc2c1cnn2C(C)C | 1.57 | 1.62 | 1.42 | 2.34 | 1.03 | 1.18
O=C(O)c1cccnc1 [Nicotinic Acid] | 1.53 | 0.435 | 1.08 | 0.953 | 1.92 | 1.03
O=C1C(N(CO)C(=O)NCO)N(CO)C(=O)N1CO (centres undefined) [Diazolidinyl urea] | 0.723 | 0.505 | 1.01 | 0.783 | 0.465 | 0.927
NC[C@H](O)c1ccc(O)c(O)c1 [Noradrenaline bitartrate monohydrate] | 1.19 | 0.515 | 0.963 | 1.17 | 0.697 | 0.846
CCCc1nc(C(C)(C)O)c(C(=O)O)n1Cc1ccc(-c2ccccc2-c2nnn[nH]2)cc1 [Olmesartan] | 1.21 | 0.9 | 1.57 | 0.802 | 0.353 | 1.32
NC(=O)c1cnc2[nH]ccc2c1N[C@@H]1[C@@H]2CC3C[C@H]1C[C@@](O)(C3)C2 | 2.3 | 2 | 1.41 | 3.39 | 1.42 | 2.08
